Source: PubChem BioAssay
An excerpt weighted towards active compounds, which were near 3% of everything screened.
TrxR1 substrate – rat thioredoxin reductase 1 substrate activity. purified TrxR1 substrate turnover, NADPH consumption readout. Potency, µM (doses to about 114 µM). 0.01% of 390,000 active. AID 588456; further: nearly all actives have a fitted effect of over 50% in size
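Rat TrxR1, dispensed at 90 nM, was prereduced with 400 uM NADPH (final) for 5 min at ~22 deg C, then incubated with compound 15 min before 400 uM selenite. A first-read NADPH fluorescence drop versus no-compound background flagged substrates.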
A549 tox – counter-screen for Nrf2 inhibitors: cytotoxicity in A549 cells. 0.16% of 390,000 active. Potency, µM (top dose mostly 46 µM), hits mostly inhibitors. A549 ARE-Fluc cells, CellTiter-Fluor viability, 18-24 h
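Cytotoxicity counterscreen: CellTiter-Fluor fluorescence was measured in A549 ARE_Fluc cells after 18-24 h of compound exposure in a concentration series. The subsequent BugLite luminescent read reports ARE-luciferase activity.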
GALK inhibitor – inhibitors of human galactokinase. Potency, µM (titrated, usually from 57.5 µM), hits mostly inhibitors. AID 1868. Purified GALK, Kinase-Glo residual ATP luminescence. 0.007% of 270,000 active. P51570
Target sequence (P51570 whole entry, looked up): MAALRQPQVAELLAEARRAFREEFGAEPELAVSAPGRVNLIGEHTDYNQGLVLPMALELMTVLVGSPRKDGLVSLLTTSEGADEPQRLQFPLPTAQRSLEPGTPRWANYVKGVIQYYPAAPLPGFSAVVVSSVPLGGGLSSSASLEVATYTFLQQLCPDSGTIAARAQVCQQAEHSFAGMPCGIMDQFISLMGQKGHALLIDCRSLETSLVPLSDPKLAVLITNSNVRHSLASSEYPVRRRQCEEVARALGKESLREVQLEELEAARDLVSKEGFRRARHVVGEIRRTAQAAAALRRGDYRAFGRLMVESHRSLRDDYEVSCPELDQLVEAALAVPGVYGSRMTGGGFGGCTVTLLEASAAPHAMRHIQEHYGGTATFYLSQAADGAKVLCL
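The enzyme phosphorylates galactose (100 uM) using ATP (35 uM); inhibition is detected as higher residual ATP, quantified by bioluminescence after 1 h reaction at room temperature, pH 8.0.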
Nrf2 block – inhibitors of Nrf2 signaling; 2.1% of 360,000 active; Potency, µM (top dose mostly 46 µM), usual class: inhibitors; A549 ARE-Fluc reporter, luciferase luminescence, 18-24 h; further: nearly all actives have a fitted effect of over 60% in size
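Nrf2 activity is the BugLite luminescence, read 15 min after reagent at room temperature, following CellTiter-Fluor cytotoxicity readout (30 min, 37C). Compound titrations were applied for 18-24 h to 5000 A549 ARE_Fluc cells/well in 5% FBS OPTI-MEM.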
Nrf2 activator – activates Nrf2 signaling. AREc32 ARE-luciferase reporter (MCF7-derived line), luminescence, 24 h. Potency, µM (top dose mostly 46.1 µM), actives largely listed as activators. 0.31% of 410,000 active; further: nearly all actives have a fitted effect of over 65% in size
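Reporter line AREc32 (ARE-Fluc), seeded overnight in OPTI-MEM with 5% FBS; compound pin-transferred, 24 hr at 37 deg C, 5% CO2; luminescent read-out.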
rTrxR1 inhibitor – blocks rat thioredoxin reductase 1. Potency, µM (doses to about 114 µM), usual class: inhibitors. AID 588453. O89049. recombinant rTrxR1, NADPH fluorescence consumption, selenite substrate. 1% of 390,000 active; further: nearly all actives have a fitted effect of over 65% in size
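Rat TrxR1 (90 nM in the dispensed reagent) was pre-reduced with 400 uM NADPH for 5 min at room temperature, then incubated with compound for 15 min. After 400 uM selenite was added, NADPH fluorescence (Ex 340/Em 450 nm) was followed for 8 min.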
Each line names hits and unclear results; the compound was inactive in the other large screens; ! = not confirmed by another sample. The call rests on the fitted dose curve; in most records, active means well fitted curve in the direction sought with a large enough effect; inconclusive means small, poorly fitted or top-dose-only effect, or another doubt; inactive means no such curve, though single readings can be large; an effect the other way counts as inactive or inconclusive.

COc1ccc(Cn2c(C)ccc2C)cc1	rTrxR1 inhibitor 31.6µM
COc1cc2nc(N3CCCCC3)nc(NC3CCN(C)CC3)c2cc1OC	rTrxR1 inhibitor inconclusive (no result: A549 tox, GALK inhibitor, Nrf2 block, Nrf2 activator)
COCCN(CCOC)C(=O)c1ccc(CSc2nc3ccccc3s2)cc1	Nrf2 block 13µM
CCOc1ccccc1NC(=O)C(Cc1ccccc1)NS(=O)(=O)c1ccc(Br)s1 (centres undefined)	Nrf2 block 18.4µM (no result: GALK inhibitor)
COc1ccc(N2CCN(c3oc(COc4ccccc4)nc3C#N)CC2)cc1	none
COc1ccc(OC)c(NC(=O)CSc2nc3n[nH]c(C)c3c(=N)n2-c2cccc(Cl)c2C)c1	A549 tox inconclusive, Nrf2 block 16µM
COc1ccc(NC(=O)c2ccc(CN3C(=O)CCn4nc(C)cc43)cc2)c(OC)c1	none (no result: GALK inhibitor)
CCOC(=O)c1c(C)[nH]c(C)c1C(=O)CSc1nc2ccccc2c(=O)n1-c1ccc(F)cc1	A549 tox inconclusive, Nrf2 block 23µM
CC(CN1c2ccccc2Sc2ccccc21)N(C)C (centres undefined)	rTrxR1 inhibitor 12µM!
COc1ccc(CNC(=O)C2CCN(C(=O)N3CCOc4ccc(Cl)cc43)CC2)cc1	none (no result: GALK inhibitor)
COc1c(N2CCN[C@H](C)C2)c(F)cc2c(=O)c(C(=O)O)cn(C3CC3)c12	none (no result: GALK inhibitor)
O=C(CSc1nc(-c2cccc(Cl)c2)nc2cc(=O)[nH]n12)Nc1ccccc1	Nrf2 block inconclusive (no result: GALK inhibitor)
Cc1cc(C)nc(OC(C(=O)O)C(OCCc2ccccc2)(c2ccccc2)c2ccccc2)n1 (centres undefined)	Nrf2 block 13µM
COc1ccc(O)c(/C=N/NC(=O)c2ccc(CSc3nc(C)cc(C)n3)cc2)c1	Nrf2 block 9.2µM
O=C(N/N=C(\c1ccccc1)c1ccccn1)c1cccc([N+](=O)[O-])c1	Nrf2 block 9.2µM
O=C(Nc1ccc(N2CCN(c3ncccc3C(F)(F)F)CC2)nc1)c1cccs1	A549 tox inconclusive, Nrf2 block 21µM
COc1ccccc1N1CCN(c2ccc(=O)n(CC(=O)O)n2)CC1	none (no result: GALK inhibitor)
COC(=O)CCSc1cc(NCCCOC(C)=O)c([N+](=O)[O-])c2nonc12	rTrxR1 inhibitor 3.2µM (no result: GALK inhibitor, Nrf2 activator)
Cc1c(Cl)cccc1NC(=O)CC(Cc1ccccc1)C(=O)O (centres undefined)	none
Cn1c2c(c(=O)n(C)c1=O)C(C(F)(F)F)(C(F)(F)F)N=C(c1ccc(Cl)cc1)N2	A549 tox 5.8µM, Nrf2 block 2.3µM
O=S(=O)(c1ccc2c(c1)nc(COc1ccc(Cl)cc1)n2CC1CCCO1)N1CCOCC1 (centres undefined)	Nrf2 block 10µM
CCC1CN(C(=O)N2CCC(C(=O)NCCc3cc(OC)ccc3OC)CC2)c2ccccc2O1 (centres undefined)	Nrf2 block 23µM (no result: GALK inhibitor)
Cc1ccc(-n2ncc3c(SCc4cccnc4)ncnc32)c(C)c1	Nrf2 block 4.11µM
CCn1c(NCc2cccc(Cl)c2)nc2ccccc21	rTrxR1 inhibitor inconclusive (no result: GALK inhibitor)
Cc1ccccc1-c1nc(CS(=O)CC(=O)NC(C)CCc2ccccc2)c(C)o1 (centres undefined)	rTrxR1 inhibitor 2.2µM
CCOC(=O)c1sc(N2C(=O)c3oc4ccc(F)cc4c(=O)c3C2c2ccc(C)cc2)nc1C (centres undefined)	none (no result: A549 tox, GALK inhibitor, Nrf2 block, Nrf2 activator)
CC(C)CCNC(=O)c1c[nH]c2ccc(S(=O)(=O)Nc3cccc(C(F)(F)F)c3)cc2c1=O	none (no result: GALK inhibitor, Nrf2 block)
Cc1ccc(CN(C(=O)COc2ccc([N+](=O)[O-])cc2)c2ccccn2)cc1	none (no result: GALK inhibitor)
COc1ccc(NC(=O)c2oc3ccc(S(=O)(=O)N(C)C4CCCCC4)cc3c2C)cc1Cl	none (no result: GALK inhibitor, Nrf2 block)
CC(CCc1ccccc1)NC(=O)COC(=O)c1ccc(S(C)(=O)=O)c([N+](=O)[O-])c1 (centres undefined)	A549 tox inconclusive, Nrf2 block inconclusive, rTrxR1 inhibitor 0.79µM
O=C(O)c1cc(-c2ccc(Cl)s2)nc2ccccc12	Nrf2 block inconclusive
CC1CCCC(CC(N)=O)CC1 (centres undefined)	none (no result: GALK inhibitor)
COc1ccccc1Nc1cc2ccccc2c(=O)[nH]1	A549 tox inconclusive (no result: TrxR1 substrate, GALK inhibitor, Nrf2 activator, rTrxR1 inhibitor)
CCOc1ccc2[nH]cc(C(=O)NCCc3ccccc3)c(=O)c2c1	Nrf2 block inconclusive
CC(CCc1ccccc1)NC(=O)COC(=O)c1ccc([N+](=O)[O-])cc1 (centres undefined)	none
O=c1cc(-c2ccccc2)nc2c(Cl)cc(Cl)cn12	Nrf2 activator 4µM (no result: TrxR1 substrate, A549 tox, GALK inhibitor, Nrf2 block, rTrxR1 inhibitor)
Cc1ccc(CNC(=O)CCS(=O)(=O)c2cccc3nonc23)cc1	rTrxR1 inhibitor 56µM
Cc1ccc(NC(=O)c2ccc(C)cc2)cc1	Nrf2 block inconclusive (no result: GALK inhibitor)
Cc1c(Cl)cccc1NC(CC(=O)c1ccccc1)C(=O)O (centres undefined)	Nrf2 activator 15.8µM, rTrxR1 inhibitor 3.55µM
COc1ccc(C(=O)N/N=C/c2ccccn2)cc1OC	Nrf2 block inconclusive
N#Cc1nc(N2CCOCC2)nc(N2CCOCC2)n1	none
O=C(NC(c1ccccc1)c1c(O)ccc2ccccc12)c1ccccc1Cl (centres undefined)	A549 tox inconclusive, Nrf2 block inconclusive
O=C1c2ccccc2NC(c2ccc(Br)s2)N1O (centres undefined)	Nrf2 block 18.4µM (no result: GALK inhibitor)
Cc1[nH]n2c(=O)cc(C(C)(C)C)nc2c1-c1ccccc1	Nrf2 block 7.3µM
CCOc1cccc2sc(NC(=O)CCS(=O)(=O)c3ccccc3)nc12	Nrf2 activator inconclusive
O=C(N/N=C/C(Cl)=C/c1ccc([N+](=O)[O-])cc1)C(=O)Nc1cccc(C(=O)O)c1	Nrf2 activator inconclusive, rTrxR1 inhibitor 79.4µM
O=S(=O)(c1ccccc1)N1CCN(c2nccc(-c3cccs3)n2)CC1	none (no result: TrxR1 substrate, GALK inhibitor, Nrf2 activator, rTrxR1 inhibitor)
